Some test systems named below: HCT-15 colon; HT29 colon; SNB-75 CNS; SNB-19 CNS; U251 CNS; PC-3 prostate; SK-MEL-5 melanoma; UACC-62 melanoma; LOX IMVI melanoma; SK-MEL-28 melanoma.
Experiment in all cases: NCI-60 one-dose screen, 48 h (100 = growth as untreated, 0 = no growth, -100 = all killed)
Holding throughout (details): 10 µM unless noted

Compounds without any hit were thinned out: in the full panel of roughly 83,000, 20% have a hit.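 The test compound was applied at a single concentration to cells in 96-well plates for 48 hours, and percent growth was recorded.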 Unmarked numbers belong to inactive results. Calls of active or inactive are those of the source. Rule for the calls: active = growth percent below 10; inactive = the rest.

As for `Cc1cc(C)nc(NS(=O)(=O)c2ccc(Nc3ccc4c5c(n(CCCN(C)C)c(=O)c4c3)-c3ccccc3C5=O)cc2)n1`, the growth in the assay on HCT-15 colon is 90.3%; in the assay with HT29 colon it was 74.8%; in the assay with SNB-75 CNS, 79.5%; in the assay on SNB-19 CNS it was 91%; in the assay with U251 CNS, 75.3%; in the assay with PC-3 prostate, 86.3%. Also, the growth was 85.6% in the assay on SK-MEL-5 melanoma, 93.3% with UACC-62 melanoma, 72.6% in the assay with LOX IMVI melanoma and 117% in the assay with SK-MEL-28 melanoma.

On to `C=C1C(=O)O[C@H]2[C@H]1CC/C(COC(=O)c1cccnc1N)=C\CC[C@@]1(C)O[C@@H]21`, for which the growth in the assay with HCT-15 colon is 0.999% (active); with HT29 colon it was -10.4% (active); in the assay on SNB-75 CNS, 66%; in the assay with SNB-19 CNS, 25.7%; in the assay with U251 CNS, 28.8%; with PC-3 prostate, 24.8%. Also, the growth with SK-MEL-5 melanoma is 15.3%; in the assay with UACC-62 melanoma, 33%; with LOX IMVI melanoma, 7.48% (active); in the assay on SK-MEL-28 melanoma, 19.6%.

Consider `N#Cc1c(-c2ccc(F)cc2)nc(N=Nc2c(O)[nH]c3ccccc23)nc1N1CCOCC1`, for which the growth in the assay with HCT-15 colon was 66.9%; in the assay with HT29 colon, 78.4%; with SNB-75 CNS, 22.5%; in the assay on SNB-19 CNS, 70.1%; with U251 CNS, 27.4%; with PC-3 prostate, 64.1%. Also, the growth in the assay with SK-MEL-5 melanoma was 64.7%; in the assay on UACC-62 melanoma, 48.8%; with LOX IMVI melanoma, 74.9%; in the assay on SK-MEL-28 melanoma, 72.3%.

For the molecule `O=C1Nc2ccc(Cl)cc2/C1=N/c1nc(-c2ccc(F)cc2)cs1`, the growth was 43.9% with HCT-15 colon; 22.6% in the assay on HT29 colon; 58.6% with SNB-75 CNS; 34.1% in the assay on SNB-19 CNS; 25.4% with U251 CNS; 17.4% with PC-3 prostate. The growth is 41.7% with SK-MEL-5 melanoma, 7.64% (active) in the assay on UACC-62 melanoma, 19.5% in the assay with LOX IMVI melanoma and 42.6% with SK-MEL-28 melanoma.

Turning to `Cc1ccc(SC2c3ccc(C)cc3Oc3nc(N)c(C#N)c(N)c32)cc1` (stereo not given), the growth with HCT-15 colon was 30.7%; in the assay with HT29 colon, 103%; in the assay on SNB-75 CNS, 73.2%; in the assay on SNB-19 CNS it was 109%; with U251 CNS, 85.1%; in the assay with PC-3 prostate, 80.6%. The growth with SK-MEL-5 melanoma was 63.8%; in the assay with UACC-62 melanoma, 103%; with LOX IMVI melanoma, 37.7%; in the assay on SK-MEL-28 melanoma, 87.7%.

Regarding `CCCCn1c(=O)c(/C=C/C(=O)/C=C/c2ccc(OC)cc2)cc2cc(Cl)ccc21`, the growth is 27.5% in the assay with HCT-15 colon; 9.75% (active) in the assay on HT29 colon; 84.9% in the assay with SNB-75 CNS; 47.5% in the assay with SNB-19 CNS; -13.4% (active) in the assay with U251 CNS; 39.5% in the assay on PC-3 prostate. In addition, the growth in the assay with SK-MEL-5 melanoma was 78.9%; in the assay with UACC-62 melanoma it was 76.2%; in the assay with LOX IMVI melanoma it was 9.25% (active); with SK-MEL-28 melanoma, 115%.

With `COc1ccc(NC(=O)c2sc3nc(C)c(C(C)=O)cc3c2N)cc1`, the growth is 91.6% with HCT-15 colon; 83.5% in the assay on HT29 colon; 88.3% with SNB-75 CNS; 96.1% with SNB-19 CNS; 95% with U251 CNS; 92% with PC-3 prostate. Besides, the growth in the assay with SK-MEL-5 melanoma is 93.8%; with UACC-62 melanoma it was 92.9%; in the assay with LOX IMVI melanoma it was 105%; in the assay with SK-MEL-28 melanoma it was 94.1%.

As for `O=C(O)C(C(=O)O)c1cccc2ccccc12`, the growth was 104% in the assay with HCT-15 colon; 94.9% in the assay with HT29 colon; 99.3% in the assay on SNB-75 CNS; 98.3% in the assay with SNB-19 CNS; 99.5% in the assay on U251 CNS; 100% in the assay on PC-3 prostate. For the same molecule, the growth with SK-MEL-5 melanoma is 103%; in the assay with UACC-62 melanoma, 96.8%; in the assay with LOX IMVI melanoma, 97.4%; with SK-MEL-28 melanoma, 111%.

As for `Cc1c(Cl)cccc1NC(=O)c1sc2nc3c(cc2c1N)COCC3`, the growth in the assay with HCT-15 colon is 19.6%; in the assay with HT29 colon, 5.9% (active); in the assay with SNB-75 CNS, 19.4%; in the assay on SNB-19 CNS, 26.5%; with U251 CNS it was 22.6%; with PC-3 prostate, 30.3%. The growth in the assay on SK-MEL-5 melanoma is 23.9%; in the assay on UACC-62 melanoma, 31.1%; in the assay with LOX IMVI melanoma, 35.5%; in the assay with SK-MEL-28 melanoma, 58.6%.

In the case of `CSc1cccc(NC(=O)Nc2nc3c(C)cccc3s2)c1`, the growth was 97.9% with HCT-15 colon; 99.5% with HT29 colon; 76.7% in the assay with SNB-75 CNS; 98.2% in the assay with SNB-19 CNS; 98.9% in the assay with U251 CNS; 95.7% in the assay on PC-3 prostate. Besides, the growth was 95.6% with SK-MEL-5 melanoma, 78.3% in the assay on UACC-62 melanoma, 97.5% in the assay with LOX IMVI melanoma and 112% with SK-MEL-28 melanoma.

On to `C=C(C)[C@@H]1CC[C@]2(C(=O)n3ccnc3)CC[C@]3(C)[C@H](CC[C@@H]4[C@@]5(C)CCCNC(C)(C)[C@@H]5CC[C@]43C)[C@@H]12`, for which the growth in the assay on HCT-15 colon is 3.01% (active); with HT29 colon it was 1.76% (active); with SNB-75 CNS, 81.1%; with SNB-19 CNS it was 52.6%; in the assay with U251 CNS, -45.5% (active); in the assay with PC-3 prostate it was 12.9%. In addition, the growth with SK-MEL-5 melanoma was -97.9% (active); in the assay with UACC-62 melanoma it was 31.9%; in the assay on LOX IMVI melanoma, -92% (active); in the assay on SK-MEL-28 melanoma, -51.5% (active).

As to `COc1ccc(-n2nc(C(=O)NCC(=O)O)nc2-c2ccccc2)cc1`, the growth in the assay with HCT-15 colon is 113%; in the assay with HT29 colon, 98.7%; with SNB-75 CNS, 103%; in the assay on SNB-19 CNS it was 100%; in the assay on U251 CNS it was 107%; with PC-3 prostate, 103%. In addition, the growth with SK-MEL-5 melanoma is 100%; in the assay with UACC-62 melanoma it was 102%; in the assay on LOX IMVI melanoma, 94.1%; with SK-MEL-28 melanoma it was 108%.

Take `O=c1c2ccccc2oc2ccc(OCCCCCCN3CCCCCC3)cc12`: the growth in the assay on HCT-15 colon is 7.65% (active); in the assay on HT29 colon, 8.09% (active); in the assay on SNB-75 CNS it was 88.7%; with SNB-19 CNS, 58.3%; in the assay with U251 CNS, 38.9%; in the assay on PC-3 prostate it was 34%. In addition, the growth with SK-MEL-5 melanoma was -36.7% (active); in the assay with UACC-62 melanoma it was -53.4% (active); with LOX IMVI melanoma, 19.1%; in the assay with SK-MEL-28 melanoma it was 38.5%.

Values taken from PubChem BioAssay (NCI).
